# From PubChem BioAssay
# TGFb SMAD3 inh – qHTS for Inhibitors of TGF-b; HepG2 CAGA-GFP TGF-b/SMAD3 reporter, GFP fluorescence, 18 h; TGF-beta stimulated, 500 pg/mL final; Potency, µM (titrated, usually from 46.1 µM), for the others: at the top dose activity, negative = inhibition, actives largely listed as inhibitors; hit rate 1.2% among 410,000; further: on the % scale 0 is the no-effect control and ±100 the full control effect; nearly all actives have a fitted effect of over 65% in size
#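 Inhibition of TGF-beta-driven CAGA-GFP reporter expression in HEPG2 cells is measured by cellular GFP fluorescence after 18 h stimulation with 500 pg/mL recombinant TGF-beta in 1% FBS medium at 37 degrees C.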
# HepG2 viability – qHTS for Inhibitors of TGF-b: Cytotox Counterscreen. Potency, µM (top dose mostly 46.1 µM), for inactives: at the top dose activity change, negative = cytotoxicity, hits mostly cytotoxic. AID 588856, 2011. hit rate 0.76% among 410,000. HepG2 CAGA-GFP viability, ATP luminescence, 18 h
#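 CellTiter-Glo luminescence gave cytotoxicity after 18 hours at 37 degrees C. The cells were HepG2 CAGA-GFP in 1% FBS DMEM, stimulated with 500 pg/mL TGF-beta after compound addition. %Activity was normalised to no-cell wells (complete cell-killing) and DMSO (no toxicity), and curves were fitted and classified.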
# HT1080 IDH1KD tx – qHTS for induction of synthetic lethality in tumor cells producing 2HG: qHTS for the HT-1080-IDH1KD cell line. HT-1080 IDH1 knockdown viability, ATP luminescence, 48 h. Potency, µM (top dose mostly 46.1 µM), for the others: top-dose activity, negative = toxicity, hits mostly cytotoxic. hit rate 2% among 360,000. AID 686971, 2013;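 further: 0% = DMSO wells and -100% = cell-free medium wells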
#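 Knockdown cells (IDH1KD HT-1080) received compounds 2 h after plating at 750 cells/well and were kept 48 h at 37 °C in 5% FBS RPMI. A CellTiter-Glo luminescence read gave % activity for curve fitting.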
# KB-3-1 cytotox – qHTS assay for MDR1-selective chemotherapeutics: Primary screen using the parental adenocarcinoma cell KB-3-1; KB-3-1 viability, CellTiter-Glo ATP luminescence, 72 h; Potency, µM (doses to about 46.1 µM), most hits filed as cytotoxic; hit rate 1.4% among 400,000; further: on the % scale 0 is the no-effect control and ±100 the full control effect; nearly all actives have a fitted effect of over 60% in size
#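 Cytotoxicity measured as CellTiter-Glo luminescence after 72 h at 37 C. Compound titrations were pinned onto drug-naive KB-3-1 parental adenocarcinoma cells grown in DMEM with 10% FBS, and normalized data fitted to concentration-response curves.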
# HT1080-NT tox – qHTS for induction of synthetic lethality in tumor cells producing 2HG: qHTS for the HT-1080-NT fibrosarcoma cell line | AID 686970, 2013 | hit rate 1.6% among 360,000 | Potency, µM (titrated, usually from 46.1 µM), without a hit: at the highest dose activity, negative = less viability, hits mostly cytotoxic | HT-1080-NT fibrosarcoma viability, CellTiter-Glo ATP luminescence, 48 h;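 further: NT is the 2HG producing partner of a matched IDH1 knockdown line; 0% = DMSO-treated cells and -100% = media-only wells without cells; nearly all actives have a fitted effect of over 55% in size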
#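 Viability of the 2HG-overproducing fibrosarcoma line after 48 hours of compound exposure at 37 degrees C was determined by luminescence with CellTiter-Glo, and concentration-effect curves were then fitted and categorized.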
# KB-V1 MDR tox – qHTS assay for MDR1-selective chemotherapeutics: Primary screen using the drug-selected MDR subline cells KB-V1; AID 1347076, 2019; Potency, µM (highest dose often 46.1 µM), usual class: cytotoxic; KB-V1 MDR cells viability, CellTiter-Glo, 72 h; hit rate 3.4% among 400,000; further: on the % scale 0 is the no-effect control and ±100 the full control effect; nearly all actives have a fitted effect of over 60% in size
#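 Readout: CellTiter-Glo luminescence, 10 min after addition. Cells: KB-V1 MDR subline, 72 h at 37 degrees C with compound. Analysis: corrected, normalized data fitted to concentration-effect curves.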
# * = called active by the depositor; i = inactive; ? = inconclusive; · = no result given. Sampled rows, rich in hits. Any-hit rate of the full collection: about 6.6%. The call rests on the fitted dose curve; in most records, active means well fitted curve in the direction sought with a large enough effect; inconclusive means small, poorly fitted or top-dose-only effect, or another doubt; inactive means no such curve, though single readings can be large; an effect the other way counts as inactive or inconclusive. Potency means the concentration at half of the fitted maximal effect.
SMILES,TGFb SMAD3 inh,HepG2 viability,HT1080 IDH1KD tx,KB-3-1 cytotox,HT1080-NT tox,KB-V1 MDR tox
COc1ccc(C2C=C(C34CC5CC(CC(C5)C3)C4)NC(=S)N2)cc1OC (stereo not given),?,-35%,-2%,i,0%,18µM*
CC(=O)/C(C#N)=C1\NC(=O)C(Cc2ccccc2)S1 (stereo not given),24%,-16%,?,15µM*,-6%,13µM*
Cc1cc(F)ccc1N1CCC(N2CCN(C(C)C)C(CCO)C2)CC1 (stereo not given),-22%,-42%,-10%,i,-3%,i
CCOCCCNC(=O)Cn1ncc2c([nH]c3ccccc32)c1=O,13%,6%,·,i,·,i
COc1ccc(S(=O)(=O)N2c3ccccc3OCC2c2ccccc2)cc1 (stereo not given),12%,-11%,?,8.2µM*,?,5.8µM*
Cc1ccc(NC(=O)CCN2CCN(C/C=C/c3ccccc3)CC2)cc1C,0%,-43%,-14%,i,-5%,3.3µM*
CC(=O)c1sc2c(c1OC(=O)c1ccccc1)c(=O)n(-c1ccccc1)c(=S)n2-c1ccccc1,-9%,-12%,?,8.2µM*,?,9.2µM*
COC(=O)CC1Oc2ccc(C)cc2-n2cc(-c3ccc(F)cc3)nc21 (stereo not given),5%,-10%,·,i,·,i
COc1ccc(C(=O)Nc2ccccc2N2CCOCC2)cc1[N+](=O)[O-],-4%,-16%,-2%,i,0%,21µM*
CCCCCn1c(=O)[nH]c2cc(C(=O)NC3CCN(Cc4ccccc4)CC3)ccc2c1=O,-29%,-1%,12%,i,13%,i
CCOC(=O)c1c(NC(=O)CSc2nnc(C)s2)sc2c1CCCCC2,-10%,-25%,?,i,-20%,i
CCNc1nc(C#N)nc(NCC)n1,11%,1%,·,i,·,i
FC(F)Oc1ccccc1NC(=S)Nc1cccnc1,1%,-2%,-3%,i,-5%,i
COC(=O)c1ccc(NC(=O)CCn2cnnn2)cc1,16%,-2%,·,i,·,i
COc1ccc(N2CCN(C(c3cccs3)C(C)NS(=O)(=O)c3ccccc3)CC2)cc1 (stereo not given),-5%,0%,-10%,21µM*,4%,?
CCSC1=NS(=O)(=O)c2ccccc21,·,·,·,i,·,?
Cc1ccc(-c2c3c(nc4sc(C(N)=O)c(N)c24)CCC3)cc1,?,-33%,?,i,-21%,?
CC(C)(C)C1CCc2onc(C(=O)N3CCOCC3)c2C1 (stereo not given),-25%,-16%,3%,i,27%,21µM*
Cc1n[nH]c(=S)n1/N=C/c1cccc(OCc2ccccc2)c1,-5%,-38%,-5%,i,-2%,i
CNc1ccccc(C(=O)/C=C/c2ccccc2OC)c1=O,?,-13%,-22%,?,-10%,15µM*
COc1ccc(NS(=O)(=O)c2ccc3c(c2)CCCN3C(=O)C2CCC2)cc1OC,-13%,-23%,·,2.6µM*,·,?
COc1ccc(C(=O)/C=C/C(=O)N(CC(=O)NC2CCCCC2)Cc2cccs2)c(O)c1,?,-54%,-11%,?,-22%,?
Cc1ccc(N2CC(NC(=O)c3ccc(S(=O)(=O)N4CCCC4)cc3)CC2=O)cc1 (stereo not given),-1%,-20%,·,·,·,·
COc1ccc(/C=N/Nc2nc(Nc3ccccc3)nc(N3CCCCC3)n2)cc1OC,22%,-15%,-13%,?,-15%,?
Cc1ccsc1/C=C/c1ccc2ccccc2n1,-24%,-64%,-7%,?,-7%,?
SMILES,TGFb SMAD3 inh,HepG2 viability,HT1080 IDH1KD tx,KB-3-1 cytotox,HT1080-NT tox,KB-V1 MDR tox
CC(C)c1ccc(NC(=O)Nc2cnccn2)cc1,0%,10%,15µM*,4.1µM*,?,?
Cc1cnc(NC(=O)COc2cccc3c2OC(C)(C)C3)s1,-5%,-25%,6.5µM*,?,-11%,?
Cc1ccc(/C=N/NC(=O)c2cccs2)cc1[N+](=O)[O-],?,2%,16%,i,16%,15µM*
COc1ccc2nc(SCCOC(=O)Nc3ccc(Cl)cc3)nc(C)c2c1,?,4%,-22%,?,-8%,15µM*
CCCn1c(NCc2cccc(OC)c2O)nc2ccccc21,-3%,-26%,-13%,i,-16%,8.2µM*
CC1CC(=O)N(CC(=O)NCc2ccc3c(c2)OCO3)c2ccccc2S1 (stereo not given),2%,-60%,-6%,i,-1%,21µM*
O=C(C[C@H]1C[C@H](C(=O)N2CCCCC2)[C@@]2(CCc3ccccc3)c3[nH]c4cc(-c5ccco5)ccc4c3CCN2C1=O)NCCN1CCOCC1,?,-99%,?,18µM*,?,?
O=C(Nc1ccc(OC(F)(F)F)cc1)C1CCN(S(=O)(=O)c2ccc3[nH]c(=O)ccc3c2)CC1,1%,-27%,·,i,·,i
O=C(CCl)NCc1cc(-c2ccc(Cl)cc2)no1,?,-36%,9.2µM*,?,12µM*,?
CCN(CC)c1ccc(NC(=O)c2ccc3c(c2)c(C)c(C)n3C)cc1,-22%,-3%,?,23µM*,18µM*,16µM*
CCN1CCN(CCCNC(=O)c2ccc3c(Cl)c4c(nc3c2)CCCC4)CC1,?,-30%,?,?,26µM*,i
CCn1cc(CN2CCCC(C(=O)Nc3ccc(-c4nc5ccccc5[nH]4)cc3)C2)c(C)n1 (stereo not given),0%,-1%,?,i,-22%,i
CC1CC2C3CCC4=CC(=O)C=CC4(C)[C@@]3(Cl)C(O)CC2(C)C1(O)C(=O)CO (stereo not given in full),12%,3%,17%,i,?,i
O=C(N/N=C/c1ccccc1)C(=O)N/N=C/c1ccccc1,4%,9%,11%,i,14%,i
O=C(NC1CC(=O)N(c2cccc(F)c2)C1)c1cc2ccccc2o1 (stereo not given),?,-22%,·,·,·,·
Cc1cc2nc(-c3cccnc3SCC(=O)NCc3ccco3)[nH]c2cc1C,-1%,-66%,10µM*,i,10µM*,i
